Test results from PubChem BioAssay AID624305 (National Center for Advancing Translational Sciences (NCATS), 2012).
Inconclusive results are not listed. A call without a number means that no potency is given here. Calls of active or inactive are those of the source. The call rests on the fitted dose curve; in most records, active means well fitted activation curve with a large enough effect; inconclusive means small, poorly fitted or top-dose-only effect; inactive means no such curve, though single readings can be large or run the other way.

test: qHTS assay for re-activators of p53 using a Luc reporter: Hit Validation; conditions: p53-responsive luciferase reporter cells, luminescence, H1299 line expressing heat-sensitive Ala138Val p53; series mostly up to 46.1 µM; further: nearly all actives have a fitted effect of over 75% in size
In short: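 H1299 (p53-null) cells stably carrying p53-A138V and a BP100-luciferase reporter, 1000 cells/well, treated 24 h at 37 deg C. Compounds at several concentrations, 1:5 dilution; nocodazole control; luminescence read after 10 min with detection reagent.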
Potency means the concentration at half of the fitted maximal effect.

For N#CC(c1ccccc1)C1CCN(Cc2ccccc2)CC1 (stereo not drawn), which Potency is on record?
Its Potency is “inactive”.

Which Potency does the source give for Cc1nn(-c2ccccc2)c(C)c1/C=N/Nc1nc2ccccc2[nH]1 here?
Its Potency is 0.731 µM (active).

With O=C(Nc1ccc(Cl)cn1)C1CCN(c2ncnc3c2nc2n3CCCCC2)CC1 as the compound, how does the Potency read?
The Potency was “inactive”.

Which Potency does the source give for Clc1ccc(Nc2nc(-c3cccs3)cs2)nc1 here?
Its Potency is 4.11 µM (active).

For O=C(NC(=S)Nc1nc2ccccc2s1)c1ccco1, which Potency is on record?
The Potency was 0.58 µM (active).

Which Potency does the source give for N#CC1(c2ccc(NC(=O)c3ccccc3F)cc2)CCCC1 here?
The Potency was 1.64 µM (active).

With Cc1ccc(NC(=O)/C=C/c2ccc([N+](=O)[O-])s2)c(C)c1 as the compound, how does the Potency read?
The Potency was 2.91 µM (active).

With C/C(=N\NC(=O)c1cccs1)C(C)(C)C as the compound, how does the Potency read?
The Potency was “inactive”.

Which Potency does the source give for Cc1nc(NC(=O)c2csc3ccccc23)sc1C here?
The Potency was 0.82 µM (active).

Which Potency does the source give for CCCCCCC1CC(/C(C)=N\NC(N)=O)OC1=O (stereo not drawn) here?
Its Potency is “inactive”.

With CC(=O)c1cc2c(C)c(C(=O)c3ccccc3)oc2cc1O as the compound, how does the Potency read?
The Potency was 0.411 µM (active).

With COc1cccc(/C=N/NC(=O)CCc2n[nH]c(=O)[nH]c2=O)c1O as the compound, how does the Potency read?
Its Potency is “inactive”.

With CN1CCN(C2=C(Cl)C(=O)N(Cc3ccccc3)C2=O)CC1 as the compound, how does the Potency read?
Its Potency is “inactive”.

With Nc1nc(-c2ccc([N+](=O)[O-])cc2)cs1 as the compound, how does the Potency read?
Its Potency is “inactive”.

For COc1ccc2nc(SCc3ccccc3)nc(C)c2c1, which Potency is on record?
Its Potency is 1.46 µM (active).

Which Potency does the source give for Oc1cccc2c(NC(=S)Nc3ccc(OC(F)F)cc3)cccc12 here?
The Potency was “inactive”.

Which activation does the source give for O=C(/C=C/c1ccccc1)NC1CCSC1=O (stereo not drawn) here?
The activation was 23.4% [at 9.22 µM] (inactive).

With Cc1cccc(NC(=S)NC(=O)C2CC2)c1 as the compound, how does the Potency read?
Its Potency is “inactive”.

For COCC(C)NC(=O)C1CC(=O)N(c2ccc(C)cc2)C1 (stereo not drawn), which activation is on record?
The activation was -21.3% [at 9.22 µM] (inactive).

For CCCN1CCC(=NNC(=O)CSc2cc(C)c(Br)cc2C)CC1, which Potency is on record?
Its Potency is “inactive”.

With COc1ccc(NC(=O)/C(Cl)=C(/Cl)S(=O)(=O)Cc2ccc(C)cc2)cn1 as the compound, how does the Potency read?
The Potency was “inactive”.

Which Potency does the source give for CCN(CC)c1ccc(NC(=O)CN2CCN(CC(=O)Nc3ccccc3F)CC2)cc1 here?
The Potency was “inactive”.

With CN(C(=O)CSc1nnc(-c2ccco2)o1)C1CCCCC1 as the compound, how does the Potency read?
Its Potency is “inactive”.

With Cc1cc(F)ccc1NC(=O)Nc1ccc2c(c1)OCO2 as the compound, how does the Potency read?
Its Potency is “inactive”.

For O=C(Nc1ccc2c(c1)CCC2)c1ccccc1F, which Potency is on record?
The Potency was 0.366 µM (active).

Which Potency does the source give for COc1ccccc1Oc1c(C)oc2c(CN(C)C)c(O)ccc2c1=O here?
Its Potency is “inactive”.

For Cc1ccc(C)c(Oc2cc(NC(=O)CCCn3nc(C)c([N+](=O)[O-])c3C)cc([N+](=O)[O-])c2)c1, which Potency is on record?
The Potency was “inactive”.

For O=C(Nc1ccc2c(c1)CCC2)c1ccccc1, which Potency is on record?
The Potency was 0.411 µM (active).

For CCCCn1c(O)c(N=Nc2ccccc2O)c2ccccc21, which Potency is on record?
The Potency was “inactive”.

For CCOC(=O)N1CCN(S(=O)(=O)c2ccc(C(=O)NNc3nc4cc(C)cc(C)c4s3)cc2)CC1, which activation is on record?
The activation was 6.68% [at 9.22 µM] (inactive).

With COc1ccc(N2CCN(C3CCCN(Cc4cccc(OC)c4)C3)CC2)cc1 (stereo not drawn) as the compound, how does the Potency read?
The Potency was “inactive”.

Which Potency does the source give for COc1ccc([N+](=O)[O-])cc1NC(=O)CSCc1ccc(Br)cc1 here?
The Potency was “inactive”.

Which Potency does the source give for CCCCn1c(/C=N/Nc2nc3ccccc3[nH]2)nc2ccccc21 here?
Its Potency is 23.1 µM (active).

With C/C(=N\NC(=O)c1cc(C)nc2ccccc12)c1ccccn1 as the compound, how does the Potency read?
The Potency was 16.4 µM (active).

For COCCN(Cc1cn[nH]c1-c1ccc2cc(OC)ccc2c1)C(C)C, which Potency is on record?
Its Potency is “inactive”.

For CCN1C(=S)SC(=O)C1=C1C=C(C)N(CCO)C(C)=C1, which Potency is on record?
Its Potency is 1.3 µM (active).

With CCc1ccc(NC(=O)c2cnn3ccccc23)cc1 as the compound, how does the Potency read?
The Potency was 0.92 µM (active).

For Cc1cc(NC(=O)c2ccc3nccnc3c2)ccc1Br, which Potency is on record?
The Potency was 4.11 µM (active).
